The campaign covered roughly 310,000 compounds. About 18,000 (5.8%) were called active. Another 22% or so got no clear call; they are omitted. The call rests on the fitted dose curve; in most records, active means well fitted inhibition curve with a large enough effect; inconclusive means small, poorly fitted or top-dose-only effect, or another doubt; inactive means no such curve, though single readings can be large or run the other way. Shown is part of a subset that was picked to be rich in actives. A call without a number means that no potency is given here.
Assay: Primary qHTS for delayed death inhibitors of the malarial parasite plastid, 48 hour incubation
Settings: P. falciparum luciferase growth in erythrocytes; series mostly up to 28.7 µM
Procedure, shortened: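 Parasite viability was followed by luminescence of a genomically integrated firefly luciferase. Cultures held 0.1% parasitemia at 2% hematocrit (final), incubated under 5% CO2 at 37 C.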
Potency means the concentration at half of the fitted maximal effect.

Structure (SMILES)	Potency
O=C1NC(c2ccccc2)Oc2ccccc21 (centres undefined)	inactive
Cc1cccc(NC(=O)c2cccnc2Cl)n1	inactive
COc1ccc(S(=O)(=O)NCCOc2ccccc2)cc1F	inactive
COc1ccc(CCN(C(=O)COc2ccccc2)c2nc(-c3ccccc3)cs2)cc1OC	10.4 µM (active)
COc1ccc2c(c1)C=CC1(O2)N(CCO)c2ccccc2C1(C)C (centres undefined)	13.1 µM (active)
O=C(NNC(=O)c1ccco1)Nc1ccccc1	inactive
COc1ccccc1N(C)S(=O)(=O)c1ccc(Cl)c(C(=O)Nc2ccncc2)c1	8.28 µM (active)
COc1ccc(-c2cc(C(=O)N(C)CC(=O)Nc3ccccc3Cl)c3ccccc3n2)cc1OC	13.1 µM (active)
O=C(CC1C(=O)NCCN1C(=O)c1ccc([N+](=O)[O-])cc1)Nc1cccc(Cl)c1 (centres undefined)	inactive
CCCc1cc(=O)oc2c(C)c(OC(C)C(=O)NCC(O)c3ccccc3)ccc12 (centres undefined)	inactive
CCOc1ccccc1NC(=O)NC1CCCCCCC1	inactive
COc1ccc(CNC(=O)C(NS(=O)(=O)c2cccc3nsnc23)C(C)C)cc1 (centres undefined)	inactive
Cc1nc(Cl)c2oc3ccccc3c2n1	inactive
O=C(CCC1CCCN(C(=O)c2ccc(F)c(F)c2)C1)N1CCN(c2ccccn2)CC1 (centres undefined)	inactive
COc1ccc(NC(=O)CN2C(=O)COc3ccc(S(=O)(=O)N4CCOCC4)cc32)c(OC)c1	inactive
CCOc1ccc2c(c1)c(=O)c(S(=O)(=O)c1ccc(C)cc1)cn2CC	inactive
CC(=O)N1CCN(CC(C)(C)NS(=O)(=O)c2ccc(C)cc2)CC1	inactive
Cc1ccc(-c2noc(C3CCCN(C(=O)c4cccc(Cl)c4)C3)n2)o1 (centres undefined)	inactive
Cc1cc(NC(=O)COc2ccccc2C#N)no1	inactive
COc1ccc(C(CCNCc2ccccc2F)c2ccc(F)cc2)cc1 (centres undefined)	7.38 µM (active)
COc1ccc(-c2cc3ncccc3cn2)cc1	inactive
COc1ccc(C/C(C)=N/NC(=O)c2ccncc2)cc1	inactive
O=C(NCc1cccs1)C1CCN(S(=O)(=O)c2ccc(Cl)cc2)CC1	1.85 µM (active)
O=C(Cc1ccc(Cl)cc1)NC1CCS(=O)(=O)C1 (centres undefined)	inactive
Cc1cccc(-n2c(C)cc(/C=N/NC(N)=S)c2C)c1	inactive
Cc1nc([N+](=O)[O-])cn1CC(=O)Nc1ccc(Cl)cc1	inactive
O=C(NCc1ccccn1)C1CCN(S(=O)(=O)c2ccc(Br)cc2)CC1	inactive
CCCc1ccc(OCCNC(=O)c2ccccc2Br)cc1	inactive
COc1ccc(C(CNC(=O)COc2ccccc2OC)N2CCCCC2)cc1 (centres undefined)	inactive

From PubChem BioAssay AID504832 (National Center for Advancing Translational Sciences (NCATS), 2011)
